Screens: PubChem BioAssay, National Center for Advancing Translational Sciences (NCATS)
GALK inhibitor: qHTS Assay for Inhibitors of Human Galactokinase (GALK). P51570. Purified GALK, Kinase-Glo residual ATP luminescence. Potency, µM (top dose mostly 57.5 µM), usual class: inhibitors. actives 0.007% (n = 270,000)
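Quantitative HTS: GALK 5 nM, ATP 35 uM, galactose 100 uM, 1 h room temperature, then luciferase-based ATP detection.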
CtBP-E1A blk: qHTS Assay for Inhibitors of the CtBP/E1A Interaction. CtBP / adenovirus E1A interaction (AlphaScreen). AlphaScreen GST-E1A/His-CtBP binding, 1536-well; stronger effect = lower value. activity change, % (no concentration beside the values). actives 0.49% (n = 340,000). AID 651724, 2012; in the data active = activity change below about -65%; inconclusive = mostly about -30% to -63%
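GST-E1A and His-tagged CtBP (125 nM each as 5X stock) were preincubated with pin-transferred compound for 2 h at 37 °C in the dark, then glutathione donor and nickel acceptor beads were added for 1 h before AlphaScreen reading.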
TrxR1 substrate: qHTS Assay for Substrates of Mammalian Selenoprotein Thioredoxin Reductase 1 (TrxR1): qHTS. purified TrxR1 substrate turnover, NADPH consumption readout. actives 0.01% (n = 390,000). Potency, µM (doses to about 114 µM); note: nearly all actives have a fitted effect of over 50% in size
Target sequence (O89049 whole entry, looked up): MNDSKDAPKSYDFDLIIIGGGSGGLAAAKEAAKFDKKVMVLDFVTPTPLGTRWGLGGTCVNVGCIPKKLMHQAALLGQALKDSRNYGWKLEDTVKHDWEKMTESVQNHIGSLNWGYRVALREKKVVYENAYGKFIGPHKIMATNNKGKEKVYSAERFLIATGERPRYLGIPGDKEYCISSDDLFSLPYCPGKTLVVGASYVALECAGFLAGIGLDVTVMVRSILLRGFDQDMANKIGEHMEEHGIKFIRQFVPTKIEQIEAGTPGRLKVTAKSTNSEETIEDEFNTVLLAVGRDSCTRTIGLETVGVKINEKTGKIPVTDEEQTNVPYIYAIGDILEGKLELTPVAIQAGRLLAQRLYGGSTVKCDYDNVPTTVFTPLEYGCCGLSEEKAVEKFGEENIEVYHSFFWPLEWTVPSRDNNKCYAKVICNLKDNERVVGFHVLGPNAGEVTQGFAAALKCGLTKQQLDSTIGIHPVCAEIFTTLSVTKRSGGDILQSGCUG
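Rat TrxR1, dispensed at 90 nM, was prereduced with 400 uM NADPH (final) for 5 min at ~22 deg C, then incubated with compound 15 min before 400 uM selenite. A first-read NADPH fluorescence drop versus no-compound background flagged substrates.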
Six1-Eya2 inh: qHTS Assay for Inhibitors of the Six1/Eya2 Interaction; AlphaScreen GST-Six1/His-Eya2 binding, biochemical; stronger effect = lower value; actives 0.56% (n = 360,000); activity change, % (concentration not given with the values); Homeobox protein SIX1 (Homo sapiens) + Protein phosphatase EYA2 (Homo sapiens), …; in the data active = activity change below about -65%; inconclusive = mostly about -30% to -63%
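Six1/Eya2 binding was read as AlphaScreen signal after compounds were pinned into GST-Six1 plus His-tagged Eya2 (5X stock 250/500 nM) in pH 8.0 Tris/NaCl/TCEP buffer, beads added, then incubated 1 h, 37 C, dark.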
TrxR1 inh: qHTS Assay for Inhibitors of Mammalian Selenoprotein Thioredoxin Reductase 1 (TrxR1): qHTS | Thioredoxin reductase 1, cytoplasmic (Rattus norvegicus), O89049 | recombinant rTrxR1, NADPH fluorescence consumption, selenite substrate | Potency, µM (top dose mostly 114 µM), usual class: inhibitors | actives 1% (n = 390,000) | AID 588453, 2011; note: nearly all actives have a fitted effect of over 65% in size
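Rat TrxR1 (90 nM in the dispensed reagent) was pre-reduced with 400 uM NADPH for 5 min at room temperature, then incubated with compound for 15 min. After 400 uM selenite was added, NADPH fluorescence (Ex 340/Em 450 nm) was followed for 8 min.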
Eya2 inh: qHTS Assay for Inhibitors of the Phosphatase Activity of Eya2 | Protein phosphatase EYA2 (Homo sapiens), O00167 | recombinant Eya2, OMFP fluorescence dephosphorylation (OMFP is methylfluorescein phosphate) | actives 0.006% (n = 330,000) | AID 488837, 2010 | Potency, µM (doses to about 76.9 µM), most hits filed as inhibitors
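Eya2 (0.2 uM) preincubated 10 min at ambient with compound, then OMFP substrate added at 50 uM; 10 min reaction in 50 mM HEPES pH 7.5, 50 mM NaCl, 5 uM MgCl2, 0.05% BSA, 1 mM DTT. Fluorescence read at Ex 485/Em 525 nm.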
Hits are given with their value; 0 = inactive; ? = inconclusive; - = no result given; ! = a repeat was not active; [ ] = remark or other dose. Hits are enriched below; roughly 1.5% of the tested compounds scored in any of these assays. Unless noted, calls come from the whole dose curve; as a rule, active = well fitted curve in the direction sought with a large enough effect; inconclusive = small, poorly fitted or top-dose-only effect, or another doubt; inactive = no such curve, though single readings can be large; an effect the other way counts as inactive or inconclusive.

SMILES	GALK inhibitor	CtBP-E1A blk	TrxR1 substrate	Six1-Eya2 inh	TrxR1 inh	Eya2 inh
COc1ccc(CNC(=O)CCc2c(C)nc3c4cccnc4nn3c2C)cc1	-	-	0	-	0	-
CCOC(=O)/C=C/C(=O)OCC(=O)N1CCN(C(=O)c2ccco2)CC1	0	0	0	0	50µM	0
COc1ccc(NC(=O)CSc2cccc3cccnc23)c(OC)c1	0	0	0	0	0	0
O=C(O)COc1ccccc1/C=N/NC(=O)c1cc(-c2ccc(Cl)cc2)nc2ccccc12	0	-81	0	-80	0	0
O=C(CCc1ccccc1O)N/N=C/c1ccc(Sc2cccc3cccnc23)o1	0	-92	0	-88	0	0
COCCn1c(=NC(=O)CCS(=O)(=O)c2ccccc2)sc2ccccc21	-	0	0	0	7.1µM	-
O=C(Nc1ccc(Br)cc1)c1cccc(-n2cnnn2)c1	0	0	0	0	0	0
CN(C)S(=O)(=O)c1ccc2c(c1)nnn2CCNC(=O)Nc1ccc(Cl)cc1	-	-	0	-	0	-
CCOC(=O)c1ccc(N2C(=O)CC(Sc3nnc(C)s3)C2=O)cc1 (stereo not given)	0	0	0	0	5.62µM	0
O=C(NN=Cc1ccccc1O)C(O)c1ccccc1 (stereo not given)	-	-68.3	0	?	0	-
Cc1ccccc1CCNC(=O)C1CCN(S(=O)(=O)c2ccc3c(ccn3C)c2)CC1	-	-	0	-	0	-
O=C1NCCCC2c3c(cc(Br)c(O)c3Br)OC12N1CCCCC1 (stereo not given)	0	0	0	0	25.1µM	0
COC(=O)[C@@]12C[C@@H](CC(=O)NCc3cccc4ccccc34)C(=O)N(Cc3ccc4c(c3)OCO4)C1=CCC(C)(C)C2	-	0	-	0	-	-
C/C(=C\c1ccc(C)o1)C(=O)c1c(C)cc(C)[nH]c1=O	0	0	0	0	50µM	0
CC(C)C[C@@H](COCc1ccc(Cl)cc1)N1CCN(C(=O)c2ccc(C(F)(F)F)cc2)CCC1=O	-	0	-	0	-	-
O=C(CSc1nnc(-c2ccc(C(F)(F)F)cn2)o1)Nc1cccc(Cl)c1	0	?	0	-71	0	0
Cc1cn2c(=O)c(S(=O)(=O)NCc3ccc(F)cc3)c(C)nc2s1	-	-	0	-	0	-
CN(CC(=O)Nc1ccc(Br)cc1)S(=O)(=O)c1cccc2nsnc12	-	-	0	-	0	-
CNCC(O)COc1ccccc1 (stereo not given)	0	0	0	0	70.8µM	0
CCCc1nc2ccccc2n2c(-c3ccc(C)cc3)c3c(=O)n(C)c(=O)n(C)c3c12	-	-	0	-	0	-
COC(=O)c1sc(NC(=O)c2ccc([N+](=O)[O-])o2)c(C#N)c1C	0	0	?	0	14µM	0
COc1ccc(/C=C/C(=O)NC(=S)Nc2ccc(S(=O)(=O)Nc3ccc(OC)nn3)cc2)cc1	0	-77	0	?	?	0
Cc1cccc(C)c1Nc1c(-c2ccc(O)cc2)nc2sccn12	-	-	0	-	0	-
CCc1cc2c(=O)[nH]c(-c3ccccn3)nc2s1	0	0	0	-91.7	0	0
O=S(c1cc(Cl)cc(Cl)c1O)c1cc(Cl)cc(Cl)c1O	-	0	-	-92	-	-
SMILES	GALK inhibitor	CtBP-E1A blk	TrxR1 substrate	Six1-Eya2 inh	TrxR1 inh	Eya2 inh
Cc1c(C(=O)Nc2ccc(Br)cc2)cnn1C	0	0	0	0	0	0
COc1ccc(C(=O)Nc2nc3ccccc3[nH]2)cc1OC	0	0	0	0	0	0
Cc1cc(F)c(F)c(C(=O)N2CCOCC2)c1Cl	0	0	0	-92	0	0
COc1cc2[nH]c(=S)nc(NCCCOC(C)C)c2cc1OC	0	-93.0	0	-86.2	0	0
O=C(O)c1cccc(OCCN2CCCC2=O)c1	0	0	0	0	0	0
Cc1ccc(CNC(=O)c2ccc(N3CCCC3)c(NC(=O)Nc3ccc(C)cc3)c2)cc1	-	-	0	-	0	-
O=C(NC(=S)NNC(=O)c1ccccc1O)c1cccs1	0	-94.6	0	-81.6	0	0
COc1cc(C(=O)N/N=C/c2cc([N+](=O)[O-])cs2)cc(OC)c1OC	-	-71.8	0	?	0	0
CN1CCC(=O)N(CCOc2ccccc2)CC1	-	-85.6	0	-83.5	0	0
COc1ccccc1N1CCN(C(=O)c2c(C)oc3ncn(C)c(=O)c23)CC1	-	-	0	-	0	-
N#Cc1c[nH]n2c(NC3CCCCC3)c(-c3ccccc3F)nc12	-	-	0	-	0	-
COC(=O)N1C(=O)[C@@](CC(C)C)(c2ccccc2)N1C(=O)OC	-	-	-	-	-	0
COc1ccc(CN(Cc2ccccc2)C(=O)COC(C)=O)cc1COc1ccc(NC(C)=O)cc1	-	-	0	-	0	-
CCn1c(CN2CCC(C)CC2)nc2cc(NC(=O)COc3ccc(Cl)c(C)c3)ccc21	-	-	0	-	0	-
NC(=O)N=Nc1c2[nH]c3ccccc3nc-2c2ccccc12	0	-69	0	?	0	0
CC(CN(C)C)CN1c2ccccc2Sc2ccccc21 (stereo not given)	-	0	0	0	0	0
COc1ccc(CCNC(=O)CCCCCNc2nc(=S)[nH]c3ccccc23)cc1OC	0	0	0	?	0	0
CCCCn1c(N)c(C(=S)NC(=O)CC(C)(C)C)c(=O)n(C)c1=O	0	0	0	0	40µM	0
O=C(COC(=O)c1ccco1)NCc1ccccc1Cl	0	0	0	0	0	0
CCN(CC)CCCNc1nc2ccccc2c2[nH]c3ccc(OC)cc3c12	-	-75	0[11.4 µM]	?	0[11.4 µM]	-
CC(=O)c1cccc(NC(=O)c2oc(=O)c3ccccc3c2-c2ccccc2)c1	-	-	0	-	0	-
Cc1nnc(SCC2=C(C(=O)O)N3C(=O)C(NC(=O)Cn4nc(C(F)F)cc4C)C3SC2)s1 (stereo not given)	0	-	0	0	44.7µM	0
O=C(N/N=C/C(Br)=C/c1ccccc1)c1cnccn1	0	?	0	-82	0	0
COc1ccccc1NC(=O)CSc1ccc(-c2ccco2)nn1	0	0	0	0	50µM	0
O=C1C(NS(=O)(=O)c2ccc(Cl)cc2)=C(N2CCCCC2)C(=O)c2ccccc21	0	-81.2	0	-80.4	?	0
COc1ccc(C(C2C(=O)CC(C)(C)CC2=O)C2C(=O)CC(C)(C)CC2=O)cc1COCC(F)(F)F	0	0	0	0	7.9µM	0
CC1=C(C)/C(=N/OC(=O)c2cccc([N+](=O)[O-])c2)C=CC1=O	0	0	0	0	8.9µM	0
CCCC(=O)OCCNc1cc(Sc2nc3ccccc3[nH]2)c2nonc2c1[N+](=O)[O-]	0	0	0	?	1µM	0
Cc1ccc(S(=O)(=O)/N=C(/NC(=S)Nc2cccc(C)c2)c2ccccc2)cc1	0	0	0	0	?	0
